# Results: PubChem BioAssay (EPA / NIEHS)
# Where a structure was tested more than once in an assay, its records may differ in their call. Calls of active or inactive are those of the source. Rule for the calls: active = hit-call score of the fitted dose curve at least 0.9, where 1 is the maximum; inactive = score below 0.9.
# What was measured:
# [1] = read-out: Human Leukocyte Antigen - DR isotype (HLADR), HLA-DRA (gene 3122); assay: BSK_BE3C_HLADR: BioMAP Diversity Plus: BE3C Assay for Human Leukocyte Antigen - DR isotype (HLADR) Biomarker Activity (AID 2283032); conditions: primary human bronchial epithelial cells; actives raise or lower the signal
# Procedure, shortened: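 Human primary bronchial epithelial cells (BE3C system) exposed to compound for 24 hours; cell-surface HLA-DR measured by ELISA, fitted bidirectionally relative to DMSO. Total protein by SRB in parallel cultures tracked cytotoxicity.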
# [2] = read-out: Vascular cell adhesion molecule 1 (VCAM1), VCAM1 (gene 7412); assay: BSK_4H_VCAM1: BioMAP Diversity Plus: 4H Assay for Vascular cell adhesion molecule 1 (VCAM1) Biomarker Activity (AID 2283033); conditions: primary human endothelial cells (HUVEC); actives raise or lower the signal
# Procedure, shortened: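 Primary human umbilical vein endothelial cells, 4H stimulation system, treated for 24 h; cell-surface VCAM-1 quantified by ELISA. Bidirectional fitting against DMSO; cytotoxicity tracked by SRB total-protein staining in parallel cultures.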
# [3] = read-out: Interferon-gamma inducible Protein 10 (IP10), CXCL10 (gene 3627); assay: BSK_BE3C_IP10: BioMAP Diversity Plus: BE3C Assay for Interferon-gamma inducible Protein 10 (IP10) Biomarker Activity (AID 2283034); conditions: primary human bronchial epithelial cells; actives raise or lower the signal
# Procedure, shortened: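 Primary human bronchial epithelial cells, with IP-10 measured by ELISA 24 hours after chemical dosing. Bidirectional fit against DMSO; cytotoxicity checked by SRB total protein staining in parallel cultures.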
# [4] = read-out: Monokine induced gamma interferon (MIG), CXCL9 (gene 4283); assay: BSK_BE3C_MIG: BioMAP Diversity Plus: BE3C Assay for Monokine induced gamma interferon (MIG) Biomarker Activity (AID 2283035); conditions: primary human bronchial epithelial cells; actives raise or lower the signal;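 for outcome: MIG protein measured by ELISA in BE3C cultures after 24 h of dosing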
# Procedure, shortened: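 ELISA read-out of MIG in human lung bronchial epithelial primary cultures, 24 h post-dosing. Bidirectional curve fit vs DMSO baseline.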
# [5] = read-out: Transforming growth factor beta 1 (TGFb1), TGFB1 (gene 7040); assay: BSK_BE3C_TGFb1: BioMAP Diversity Plus: BE3C Assay for Transforming growth factor beta 1 (TGFb1) Biomarker Activity (AID 2283036); conditions: primary human bronchial epithelial cells; actives raise or lower the signal
# Procedure, shortened: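 Primary human bronchial epithelial cells dosed with chemical; TGF-b1 measured by ELISA 24 h after dosing. Bidirectional curve fitting against DMSO negative control; SRB total-protein staining in parallel cultures gauged cytotoxicity.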
# [6] = read-out: Plasminogen activator inhibitor-1 (PAI1), SERPINE1 (gene 5054); assay: BSK_BE3C_PAI1: BioMAP Diversity Plus: BE3C Assay for Plasminogen activator inhibitor-1 (PAI1) Biomarker Activity (AID 2283037); conditions: primary human bronchial epithelial cells; actives raise or lower the signal
# Procedure, shortened: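 Primary human bronchial epithelial cells (BE3C system) exposed 24 h; PAI-1 quantified by ELISA. Parallel sulforhodamine B staining of total protein flags cytotoxicity. Bidirectional fit versus DMSO.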
# [7] = read-out: urokinase plasminogen activator (uPA), PLAU (gene 5328); assay: BSK_BE3C_uPA: BioMAP Diversity Plus: BE3C Assay for urokinase plasminogen activator (uPA) Biomarker Activity (AID 2283038); conditions: primary human bronchial epithelial cells; actives raise or lower the signal;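 for outcome: uPA protein level quantified by ELISA in cell cultures; uPA read one day after compound addition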
# Procedure, shortened: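 ELISA read-out of uPA in human lung primary bronchial epithelial cultures, 24 h post-dosing. Gain or loss of signal fitted bidirectionally relative to DMSO baseline; cytotoxicity checked in parallel cultures via SRB total protein stain.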
# [8] = read-out: Urokinase-type plasminogen activator receptor (uPAR), PLAUR (gene 5329); assay: BSK_BE3C_uPAR: BioMAP Diversity Plus: BE3C Assay for Urokinase-type plasminogen activator receptor (uPAR) Biomarker Activity (AID 2283039); conditions: primary human bronchial epithelial cells; actives raise or lower the signal;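 for outcome: uPAR protein level measured by ELISA on the cells; cells exposed to compound for one day before measurement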
# Procedure, shortened: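 Primary human bronchial epithelial cells dosed for 24 h; uPAR quantified by ELISA with bidirectional fitting against DMSO. Overt cytotoxicity assessed in parallel cultures by SRB total-protein staining (0.1% SRB, 560 nm).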
# [9] = read-out: Interleukin-6 (IL6), IL6 (gene 3569); assay: BSK_CASM3C_IL6: BioMAP Diversity Plus: CASM3C Assay for Interleukin-6 (IL6) Biomarker Activity for (AID 2283040); conditions: primary human coronary artery smooth muscle cells; actives raise or lower the signal
# [10] = read-out: Tissue plasminogen activator (tPA), PLAT (gene 5327); assay: BSK_BE3C_tPA: BioMAP Diversity Plus: BE3C Assay for Tissue plasminogen activator (tPA) Biomarker Activity (AID 2283041); conditions: primary human bronchial epithelial cells; actives raise or lower the signal;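 for outcome: tPA level quantified by ELISA one day after compound addition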
# Procedure, shortened: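 Primary human bronchial epithelial cells in the BE3C system, exposed to compound for 24 h. tPA was quantified by ELISA; DMSO served as baseline, with gain or loss of signal fitted. Cytotoxicity checked in parallel cultures by SRB total-protein staining.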
# [11] = read-out: Interleukin-8 (IL8), CXCL8 (gene 3576); assay: BSK_CASM3C_IL8: BioMAP Diversity Plus: CASM3C Assay for Interleukin-8 (IL8) Biomarker Activity (AID 2283042); conditions: primary human coronary artery smooth muscle cells; actives raise or lower the signal;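 note: IL-8 protein level quantified by ELISA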
# [12] = read-out: Human Leukocyte Antigen - DR isotype (HLADR), HLA-DRA (gene 3122); assay: BSK_CASM3C_HLADR: BioMAP Diversity Plus: CASM3C Assay for Human Leukocyte Antigen - DR isotype (HLADR) Biomarker Activity (AID 2283043); conditions: primary human coronary artery smooth muscle cells; actives raise or lower the signal;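 note: cell-surface HLA-DR protein level quantified by ELISA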
# [13] = read-out: Macrophage colony-stimulating factor (MCSF), CSF1 (gene 1435); assay: BSK_CASM3C_MCSF: BioMAP Diversity Plus: CASM3C Assay for Macrophage colony-stimulating factor (MCSF) Biomarker Activity (AID 2283044); conditions: primary human coronary artery smooth muscle cells; actives raise or lower the signal;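 note: M-CSF protein amount quantified by ELISA after 24 h exposure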
# [14] = read-out: Low-density lipoprotein receptor (LDLR), LDLR (gene 3949); assay: BSK_CASM3C_LDLR: BioMAP Diversity Plus: CASM3C Assay for Low-density lipoprotein receptor (LDLR) Biomarker Activity (AID 2283045); conditions: primary human coronary artery smooth muscle cells; actives raise or lower the signal;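 note: LDLR protein level on the cell surface quantified by ELISA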
# [15] = read-out: Monocyte Chemoattractant Protein-1 (MCP1), CCL2 (gene 6347); assay: BSK_CASM3C_MCP1: BioMAP Diversity Plus: CASM3C Assay for Monocyte Chemoattractant Protein-1 (MCP1) Biomarker Activity (AID 2283046); conditions: primary human coronary artery smooth muscle cells; actives raise or lower the signal;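 note: MCP-1 level quantified by ELISA 24 h after dosing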
# [16] = BSK_CASM3C_Proliferation: Cell Proliferation Assessment in the BioMAP Diversity Plus: CASM3C Assay (AID 2283047); conditions: primary human coronary artery smooth muscle cells;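 note: sulforhodamine B total protein stain as relative cell number at 560 nm; sub-confluent cells exposed 48 h before staining; fitted both ways against DMSO so gain or loss of cell number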
# [17] = read-out: Monokine induced gamma interferon (MIG), CXCL9 (gene 4283); assay: BSK_CASM3C_MIG: BioMAP Diversity Plus: CASM3C Assay for Monokine induced gamma interferon (MIG) Biomarker Activity (AID 2283048); conditions: primary human coronary artery smooth muscle cells; actives raise or lower the signal;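 note: MIG protein level measured by ELISA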
# [18] = read-out: serum amyloid A (SAA), SAA1 (gene 6288); assay: BSK_CASM3C_SAA: BioMAP Diversity Plus: CASM3C Assay for serum amyloid A (SAA) Biomarker Activity (AID 2283049); conditions: primary human coronary artery smooth muscle cells; actives raise or lower the signal;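 note: SAA protein level quantified by ELISA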
# [19] = BSK_CASM3C_SRB: Viability Assessment in the BioMAP Diversity Plus: CASM3C Assay (AID 2283050); conditions: primary human coronary artery smooth muscle cells
# [20] = read-out: Thrombomodulin, THBD (gene 7056); assay: BSK_CASM3C_Thrombomodulin: BioMAP Diversity Plus: CASM3C Assay for Thrombomodulin Biomarker Activity (AID 2283051); conditions: primary human coronary artery smooth muscle cells; actives raise or lower the signal;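 note: thrombomodulin protein level measured by ELISA 24 h after dosing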
structure (smiles),measurement,setting,value
CC#C[C@]1(O)CC[C@H]2[C@@H]3CCC4=CC(=O)CCC4=C3[C@@H](c3ccc(N(C)C)cc3)C[C@@]21C,outcome,[1],inactive
same,AC50,[2],26.4 µM (active)
same,AC50,[3],36.7 µM (active)
same,outcome,[4],inactive
same,outcome,[5],inactive
same,AC50,[6],12.9 µM (active)
same,AC50,[7],34.7 µM (active)
same,AC50,[8],33.7 µM (active)
same,outcome,[9],inactive
same,AC50,[10],19.4 µM (active)
same,AC50,[11],5.69 µM (active)
same,outcome,[12],inactive
same,outcome,[13],inactive
same,outcome,[14],inactive
same,outcome,[15],inactive
same,AC50,[16],31.1 µM (active)
same,outcome,[17],inactive
same,outcome,[18],inactive
same,AC50,[19],31.8 µM (active)
same,outcome,[20],inactive
O=c1c(-c2ccc(O)cc2)coc2cc(O)ccc12,outcome,[1],inactive
same,outcome,[2],inactive
same,outcome,[3],inactive
same,outcome,[4],inactive
same,outcome,[5],inactive
same,outcome,[6],inactive
same,outcome,[7],inactive
same,outcome,[8],inactive
same,outcome,[9],inactive
same,outcome,[10],inactive
same,outcome,[11],inactive
same,outcome,[12],inactive
same,outcome,[13],inactive
same,outcome,[14],inactive
same,outcome,[15],inactive
same,outcome,[16],inactive
same,outcome,[17],inactive
same,outcome,[18],inactive
same,outcome,[19],inactive
same,outcome,[20],inactive
CC(C)(C)CC(C)(C)c1ccc(O)c(-n2nc3ccccc3n2)c1,outcome,[1],inactive
same,outcome,[2],inactive
same,outcome,[3],inactive
same,outcome,[4],inactive
same,outcome,[5],inactive
same,outcome,[6],inactive
same,outcome,[7],inactive
same,outcome,[8],inactive
same,outcome,[9],inactive
same,outcome,[10],inactive
same,outcome,[11],inactive
same,AC50,[12],15.7 µM (active)
same,AC50,[13],28.8 µM (active)
same,AC50,[14],20 µM (active)
same,outcome,[15],inactive
same,AC50,[16],29.8 µM (active)
same,outcome,[17],inactive
same,AC50,[18],32.4 µM (active)
same,outcome,[19],inactive
same,AC50,[20],22.7 µM (active)
NC(=O)N(O)[C@@H]1C=C[C@H](Oc2cccc(Oc3ccc(F)cc3)c2)C1,outcome,[1],inactive
same,outcome,[2],inactive
same,AC50,[3],30.7 µM (active)
same,outcome,[4],inactive
same,outcome,[5],inactive
same,outcome,[6],inactive
same,outcome,[7],inactive
same,outcome,[8],inactive
same,outcome,[9],inactive
same,AC50,[10],5.68 µM (active)
same,outcome,[11],inactive
same,AC50,[12],3.95 µM (active)
same,outcome,[13],inactive
same,outcome,[14],inactive
same,outcome,[15],inactive
same,AC50,[16],7.17 µM (active)
same,outcome,[17],inactive
same,outcome,[18],inactive
same,outcome,[19],inactive
same,AC50,[20],9.41 µM (active)
OCCC(F)(F)C(F)(F)C(F)(F)C(F)(F)C(F)(F)C(F)(F)F,outcome,[1],inactive
same,outcome,[2],inactive
same,outcome,[3],inactive
same,outcome,[4],inactive
same,outcome,[5],inactive
same,outcome,[6],inactive
same,outcome,[7],inactive
same,outcome,[8],inactive
same,outcome,[9],inactive
same,outcome,[10],inactive
same,outcome,[11],inactive
same,outcome,[12],inactive
same,outcome,[13],inactive
same,outcome,[14],inactive
same,outcome,[15],inactive
same,AC50,[16],44.3 µM (active)
same,outcome,[16],inactive
same,outcome,[17],inactive
same,outcome,[18],inactive
same,outcome,[19],inactive
same,outcome,[20],inactive
CCCOc1sc(C(=O)N2CCC(c3cc(CN)ccc3F)CC2)c(C)c1Br,AC50,[1],7.9 µM (active)
same,AC50,[2],8.01 µM (active)
same,AC50,[3],9.51 µM (active)
same,AC50,[4],10.2 µM (active)
same,AC50,[5],6.71 µM (active)
same,AC50,[6],9.91 µM (active)
same,AC50,[7],5.88 µM (active)
same,AC50,[8],7.36 µM (active)
same,AC50,[9],27.4 µM (active)
same,AC50,[10],5.19 µM (active)
same,AC50,[11],15.4 µM (active)
same,AC50,[12],4.87 µM (active)
same,AC50,[13],9.62 µM (active)
same,AC50,[14],27.1 µM (active)
same,AC50,[15],17.5 µM (active)
same,AC50,[16],7.94 µM (active)
same,AC50,[17],27.8 µM (active)
same,AC50,[18],11.9 µM (active)
same,AC50,[19],12.9 µM (active)
same,AC50,[20],32.6 µM (active)
